PubChem BioAssay
Calls of active or inactive are those of the source.

Experiments:
[1] = compounds binding Alexa647 anti-His antibody – biochemical, small-molecule microarray, 635 nm fluorescence, artefact control for SMM control protein annotation, primary screen (AID 1128); settings: higher = more signal;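 further: score merges feature fluorescence with signal-to-noise for each printed compound spot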
[2] = tested on: Human papillomavirus type 1a E7 protein (residues 1-88); assay: HPV1a E7 small-molecule binders, primary screen, biochemical, small-molecule microarray, residues 1-88, 635 nm (AID 1129); settings: small-molecule microarray binding, fluorescence 635 nm; higher = more signal
[3] = molecular target: Focal adhesion kinase 1 (Homo sapiens) (UniProt Q05397); assay: PTK2 protein binding on printed compound slides – biochemical, small-molecule microarray, 635/667 nm fluorescence, BSA, DTT, primary screen (AID 1130); settings: 635 nm fluorescence, higher = more signal;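 further: composite of spot emission at 667 nm and signal to noise over triplicate slides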
Focal adhesion kinase 1 (Homo sapiens), sequence (Q05397 whole entry, looked up): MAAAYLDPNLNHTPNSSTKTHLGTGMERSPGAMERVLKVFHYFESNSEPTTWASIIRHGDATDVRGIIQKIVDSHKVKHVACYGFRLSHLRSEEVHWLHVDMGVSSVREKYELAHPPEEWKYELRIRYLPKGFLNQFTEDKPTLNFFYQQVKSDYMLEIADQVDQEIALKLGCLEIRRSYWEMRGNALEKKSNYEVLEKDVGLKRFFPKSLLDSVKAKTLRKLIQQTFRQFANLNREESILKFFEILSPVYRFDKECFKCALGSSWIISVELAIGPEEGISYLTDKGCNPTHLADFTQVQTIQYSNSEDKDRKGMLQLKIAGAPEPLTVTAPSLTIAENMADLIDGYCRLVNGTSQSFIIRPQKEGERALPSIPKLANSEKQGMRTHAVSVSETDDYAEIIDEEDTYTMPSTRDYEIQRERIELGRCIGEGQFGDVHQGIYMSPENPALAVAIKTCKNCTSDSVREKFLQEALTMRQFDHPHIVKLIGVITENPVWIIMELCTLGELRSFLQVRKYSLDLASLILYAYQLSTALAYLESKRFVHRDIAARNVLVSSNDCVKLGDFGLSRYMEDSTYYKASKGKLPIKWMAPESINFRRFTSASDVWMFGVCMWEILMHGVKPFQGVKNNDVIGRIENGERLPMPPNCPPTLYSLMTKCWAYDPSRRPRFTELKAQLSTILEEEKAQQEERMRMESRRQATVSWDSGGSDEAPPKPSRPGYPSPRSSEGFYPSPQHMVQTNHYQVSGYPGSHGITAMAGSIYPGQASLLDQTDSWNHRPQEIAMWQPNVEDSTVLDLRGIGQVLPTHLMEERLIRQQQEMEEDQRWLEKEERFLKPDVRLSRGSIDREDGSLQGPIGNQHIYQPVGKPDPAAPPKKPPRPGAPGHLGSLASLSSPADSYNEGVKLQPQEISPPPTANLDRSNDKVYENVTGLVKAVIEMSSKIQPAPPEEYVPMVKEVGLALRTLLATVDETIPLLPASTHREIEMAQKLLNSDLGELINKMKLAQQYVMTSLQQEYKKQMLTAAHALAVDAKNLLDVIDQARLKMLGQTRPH

[4] = tested on: Fibrinogen (Alexa647-labelled); assay: Alexa647-fibrinogen binding to printed small molecules – biochemical, small-molecule microarray, 635/667 nm fluorescence, artefact control for SMM control-protein annotation, profiling panel (AID 1131); settings: fibrinogen-A647 binding fluorescence, higher = more signal;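 further: z-score merges 667 nm fluorescence with per-spot signal-to-noise over triplicate slides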
[5] = molecular target: Follistatin (Homo sapiens) (UniProt P19883); assay: FST protein binding to printed compounds – biochemical, small-molecule microarray, 635/667 nm fluorescence, primary screen (AID 1132); settings: 635 nm fluorescence, higher = more signal
Follistatin (Homo sapiens), sequence (P19883 whole entry, looked up): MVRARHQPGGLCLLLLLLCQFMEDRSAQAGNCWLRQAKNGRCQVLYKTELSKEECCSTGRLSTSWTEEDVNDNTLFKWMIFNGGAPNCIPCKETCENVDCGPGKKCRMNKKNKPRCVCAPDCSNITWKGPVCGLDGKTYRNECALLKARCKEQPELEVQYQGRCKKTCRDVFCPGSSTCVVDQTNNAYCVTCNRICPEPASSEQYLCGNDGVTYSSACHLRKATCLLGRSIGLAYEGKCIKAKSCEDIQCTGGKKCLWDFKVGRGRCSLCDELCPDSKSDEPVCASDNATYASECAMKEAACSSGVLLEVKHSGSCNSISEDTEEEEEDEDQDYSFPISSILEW

[6] = molecular target: Fibroblast growth factor 2 (Homo sapiens) (UniProt P09038); assay: basic fibroblast growth factor binding to printed compounds – biochemical, small-molecule microarray, 635/667 nm fluorescence, primary screen (AID 1133); settings: FGF2, fluorescence 635/667, higher = more signal
Fibroblast growth factor 2 (Homo sapiens), sequence (P09038 whole entry, looked up): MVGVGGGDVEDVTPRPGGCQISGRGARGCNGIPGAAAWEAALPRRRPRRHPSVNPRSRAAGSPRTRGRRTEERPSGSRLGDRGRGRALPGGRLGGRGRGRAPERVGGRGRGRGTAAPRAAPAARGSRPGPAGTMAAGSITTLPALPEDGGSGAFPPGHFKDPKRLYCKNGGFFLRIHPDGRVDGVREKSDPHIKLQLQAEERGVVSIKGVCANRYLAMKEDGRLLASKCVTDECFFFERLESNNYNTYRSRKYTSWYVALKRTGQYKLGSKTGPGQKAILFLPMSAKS

[7] = JC-1 mitochondrial potential readout, lung cancer cells – cell-based, A549, JC-1 fluorescence, basal, 24 h, 100 nL, profiling panel (AID 1138); settings: higher = more signal;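 further: A549 lung adenocarcinoma cells under basal conditions with no added stimulus; test concentration not given here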
[8] = tested on: Lefty1; assay: Lefty1 protein binding to printed compounds – biochemical, small-molecule microarray, 635/667 nm fluorescence, primary screen (AID 1139); settings: fluorescence 635/667, higher = more signal
[9] = tested on: wheat germ agglutinin (Triticum aestivum), Alexa647-labelled; assay: Alexa647-WGA lectin binding to printed small molecules – biochemical, small-molecule microarray, 635/667 nm fluorescence, artefact control for SMM control-protein annotation, profiling panel (AID 1140); settings: WGA-A647 binding, 635 nm fluorescence, higher = more signal;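 further: score merges 667 nm feature emission with signal to noise over triplicate slides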
[10] = molecular target: Luciferin 4-monooxygenase (Photinus pyralis) (UniProt P08659); assay: inhibition of purified Photinus pyralis luciferase – biochemical, luminescence, purified enzyme, 2006 set, primary screen (AID 1141); settings: purified firefly luciferase, SteadyGlo luminescence, 30 min; higher = more signal, called active from +8 up or from −8 down;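 further: cell-free assay with purified firefly luciferase at 100 ng per well in PBS; test concentration not given here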
Luciferin 4-monooxygenase (Photinus pyralis), sequence (P08659 whole entry, looked up): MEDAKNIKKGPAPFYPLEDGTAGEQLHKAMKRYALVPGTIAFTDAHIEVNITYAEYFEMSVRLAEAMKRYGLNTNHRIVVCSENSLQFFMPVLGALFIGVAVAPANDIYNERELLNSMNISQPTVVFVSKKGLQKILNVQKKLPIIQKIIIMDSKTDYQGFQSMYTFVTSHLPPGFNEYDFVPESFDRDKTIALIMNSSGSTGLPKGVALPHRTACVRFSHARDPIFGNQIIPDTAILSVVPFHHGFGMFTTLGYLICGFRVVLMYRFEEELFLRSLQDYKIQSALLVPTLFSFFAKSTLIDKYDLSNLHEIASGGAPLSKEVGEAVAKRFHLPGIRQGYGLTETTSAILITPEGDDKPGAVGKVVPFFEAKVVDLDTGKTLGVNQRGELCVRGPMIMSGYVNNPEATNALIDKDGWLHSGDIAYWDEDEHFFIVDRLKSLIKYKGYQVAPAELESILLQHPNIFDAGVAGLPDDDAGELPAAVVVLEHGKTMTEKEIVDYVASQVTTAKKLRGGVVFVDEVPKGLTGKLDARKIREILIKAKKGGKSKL

Row | Compound | composite z-score [1] | composite z-score [2] | composite z-score [3] | composite z-score [4] | composite z-score [5] | composite z-score [6] | z-score [7] | composite z-score [8] | composite z-score [9] | z-score [10]
1 | COC(=O)[C@@]1(Cc2ccccc2)[C@H]2c3cc(C(=O)N4CCCC4)n(Cc4c(CO)[nH]cc(C)c4=O)c3C[C@H]2CN1C(=O)c1ccccc1 | 1.18 | 0.93 | 0.777 | 0.827 | 0.518 | -0.258 | -0.0421 | -0.816 | 1.05 | 2.49 (inactive)
2 | COC(=O)C[C@H]1O[C@@H](CCc2ccccc2)[C@@H](C)[C@@H]1[Si](C)(C)c1ccc(OC)cc1 | -0.608 | -1.35 | 0.217 | -0.755 | 0.0222 | -0.187 | 1.57 | -0.105 | -0.359 | 0.301 (inactive)
3 | COc1cc(OC)c(C(O)C2C=CC3C(=O)NC(=O)C3N2Nc2ccccn2)cc1Br (stereo not given) | 2.02 | 0.683 | 0.124 | 0.368 | 0.573 | 0.562 | 0.0938 | 0.483 | 0.0687 | -1.36 (inactive)
4 | COc1ccccc1CN1C(=O)c2ccccc2[C@@H](C(=O)NCc2ccccc2)[C@@H]1c1ccc(CO)cc1 | 1.99 | 0.464 | 0.377 | 0.688 | 0.211 | 0.546 | 1.03 | 0.423 | 0.397 | -0.898 (inactive)
5 | COC(=O)c1c(CC[C@@H](CO)NC(=O)N[C@H](Cc2ccccc2)Cn2cc(-c3ccccn3)nn2)oc(C(C)=O)c1C(=O)OC | 1.52 | -0.178 | 0.0026 | 0.801 | 0.0798 | 0.451 | -0.117 | 0.004 | 0.205 | 0.67 (inactive)
6 | CN1C(=O)C2C=CC(C(O)c3ccccc3)N(N3CCCCC3)C2C1=O (stereo not given) | 0.841 | 1.04 | 0.352 | 0.412 | 0.602 | -0.234 | 0.0958 | 0.0104 | 0.573 | -0.136 (inactive)
7 | CC(C)NC(=O)[C@@H]1c2ccccc2C(=O)N(C(C)C)[C@H]1c1ccc(CO)cc1 | -1.51 | -0.0425 | 0.459 | -0.782 | -0.681 | -0.963 | 1.58 | -0.936 | -0.608 | -0.784 (inactive)
8 | O=C(CS)NCCCCCNC(=O)[C@H]1C[C@H]2C(=O)NCC(=O)N2[C@H]1c1ccc(O)cc1 | -0.0453 | -1.16 | -0.437 | -3.23 | -0.0739 | 0.258 | -0.0966 | 0.0911 | -0.125 | 0.612 (inactive)
9 | COC(=O)[C@]1(CCC(=O)OC(C)(C)C)N=C(c2ccc(OCCCO)cc2)O[C@@H]1c1ccccc1 | 2.76 | 0.527 | -0.239 | -0.233 | 0.263 | 0.16 | 0.804 | -0.657 | 0.197 | -2.77 (inactive)
10 | C#CCNCc1ccccc1 | 0.3 | 0.736 | -0.101 | -0.395 | 0.065 | 0.166 | 0.588 | 0.0644 | -0.219 | -0.352 (inactive)
11 | CC(C)C(=C=CC[C@H](O)c1ccc(CO)o1)CCO | 0.748 | 0.679 | 0.217 | 0.0411 | 1.01 | 0.489 | -0.589 | 1.37 | 0.383 | -0.751 (inactive)
12 | O=C(O)C1N=C(c2ccc(OCCCO)cc2)N(c2ccccc2)O1 (stereo not given) | 1.73 | 1.1 | 0.817 | 0.953 | 1.3 | 1.18 | 0.0657 | 0.369 | 0.207 | -7.84 (inactive)
13 | COCCOC(=O)N1C(=O)[C@@]2(c3cc(C#CC4=CCCCC4)ccc31)[C@H](C(N)=O)[C@H]1C(=O)O[C@H](c3ccccc3)[C@H](c3ccccc3)N1[C@@H]2c1ccc(O)cc1 | 0.753 | 1.18 | 0.671 | 0.958 | 0.886 | 0.58 | -1.1 | 0.553 | 0.686 | -1.98 (inactive)
14 | COC(=O)c1c2oc(c1C(=O)OC)C(=O)NC1(CCCCC1)c1cn(nn1)C[C@H](Cc1ccccc1)NC(=O)N[C@H](CO)CC2 | 0.842 | 0.494 | 0.244 | 0.94 | 0.437 | 0.0141 | 0.304 | 0.609 | 0.831 | 0.893 (inactive)
15 | O=C(CS)NCCCCCNC(=O)[C@H]1C[C@H]2C(=O)NCC(=O)N2[C@H]1c1cccc(OCCO)c1 | -0.0298 | -0.864 | 0.319 | 0.0186 | 0.952 | 0.399 | -0.0613 | -0.0561 | -0.347 | 0.76 (inactive)
16 | COc1cc(CO)cc(I)c1O[C@H]1C=C(C(=O)NCCO)C[C@@H](N(C(=O)c2cc3ccccc3oc2=O)C2CCCCCC2)[C@@H]1O | 0.0786 | -0.832 | -0.314 | 0.138 | 0.625 | 1.32 | -1.79 | 0.803 | 0.972 | 0.93 (inactive)
17 | NC(=O)[C@@]1(Cc2ccccc2)N=C(c2ccc(OCCCO)cc2)O[C@H]1c1ccccc1 | 3.01 | 0.614 | 0.0867 | 0.648 | 0.62 | 0.686 | 0.184 | -0.846 | 1.3 | -1 (inactive)
18 | C=CC[C@]1(C(N)=O)COC(c2ccc(OCCCO)cc2)=N1 | 1.07 | 0.017 | 0.2 | 0.561 | 0.786 | 1.31 | 0.359 | 0.863 | 0.493 | 0.322 (inactive)
19 | COc1ccc(C(O)C2C=CC3C(=O)N(C)C(=O)C3N2NC(=O)OC(C)(C)C)c2ccccc12 (stereo not given) | 1.62 | 1.28 | 0.685 | 0.988 | 0.832 | -0.161 | -0.771 | -0.33 | 1.31 | -0.9 (inactive)
20 | CC(C)CCC[C@@H](C)[C@H]1CC[C@@]2(C)C3=C(CC[C@]12C)[C@@]1(C)CC[C@H](OC(=O)c2ccc(C(F)(F)F)nc2)C(C)(C)C1CC3 (stereo not given in full) | 0.38 | 0.763 | 0.251 | 0.723 | 0.599 | 0.695 | 0.425 | 0.666 | 0.231 | -1.41 (inactive)
21 | Cc1ccc(S[C@]2(C(=O)O)CC(=O)N(Cc3ccccc3C(F)(F)F)[C@@H]2c2ccc(CO)cc2I)cc1 | 0.275 | 0.0179 | -0.0066 | 0.0184 | 0.0699 | 0.511 | 0.348 | -0.781 | 0.75 | -0.499 (inactive)
22 | CCCCC(O)C1C=CC2C(=O)N(C)C(=O)C2N1N1CCCCC1 (stereo not given) | 1.69 | 0.678 | 0.367 | 1.03 | 0.971 | -0.331 | -0.0954 | 0.412 | 1.19 | 0.452 (inactive)
